Experimental data reported in PubChem BioAssay.
Records with an inconclusive call do not appear. Active and inactive are the calls of the source.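 How the source made its calls, unless noted: active means viability increase at or above a cutoff of the median across tested compounds plus 3 SD (cut at about 8.5% in these data, passing the limit was not always enough); inconclusive means some gains above the cutoff, reason not given; inactive means the rest.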

Experiments:
[1] = reduced viability of SK-BR-3 breast cancer cells – cell-based, 24 h, human, pilot screen (AID 572;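 active means viability at or below 10% of carrier control in both of two separate runs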;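 further: compound exposure lasted between 18 and 24 h rather than exactly 24 h; 100% = carrier-treated control wells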); settings: SK-BR-3 viability, CellTiter-Glo luminescence, at 10 µM, stronger effect = lower value
[2] = MRP1 drug-resistance reversers in H69AR cells – cell-based, doxorubicin co-treatment, pilot screen (AID 601;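 active means viability loss from added drug above about 55%, and viability with drug at most 40%, in both replicates, limit read from the data, passing the limit was not always enough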); settings: CellTiter-Glo, 72 h, at 10 µM; for differential viability (reversal): stronger effect = higher value
[3] = yeast transport mutant growth inhibition pilot in 384-well plates, post-Golgi transport modulator project (AID 636; in the data active means inhibition above about 31%); settings: absorbance 615 nm, about 18 h, stronger effect = higher value
[4] = growth suppression of yeast trafficking mutant, preliminary HTS, modulators of trafficking downstream of Golgi apparatus project, 1536-format plate, OD 615 nm (AID 637; in the data active means inhibition above about 30%); settings: yeast transport mutant growth, absorbance 615 nm, 18 h; stronger effect = higher value
[5] = S. cerevisiae growth inhibition in permissive medium (OD615), pilot counter-assay for S. cerevisiae lifespan shortening project, permissive growth control (AID 705;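 active means growth inhibition above 25% in both replicates, a cutoff set 3 SD above the mean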); settings: OD615, 24 h, at 10 µM, stronger effect = higher value
[6] = S. cerevisiae growth inhibition in restrictive medium, OD615, pilot screen, restrictive growth control, yeast lifespan reduction project (AID 706;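 active means growth inhibition above a set limit, 3 SD over mean compound inhibition, in both replicates, cut at about 43% in these data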;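 further: modified DeaD lifespan yeast strain shifted to restrictive glucose medium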); settings: OD615, 48 h, at 10 µM, stronger effect = higher value
[7] = doxorubicin toxicity protection in MRP-1 cells – H69AR cells, CellTiter-Glo, duplicate, MRP-1 activator project, pilot screen (AID 807); settings: H69AR viability with doxorubicin, CellTiter-Glo luminescence; at 10 µM; stronger effect = higher value;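 further: compound pretreatment 18-22 h then 72 h combined with doxorubicin; 0% = doxorubicin alone and 100% = vehicle without doxorubicin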
[8] = viability of HCT116 without oncogenic beta-catenin – human colon tumor cells, pilot screen (AID 823;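 active means cell viability at or below a set limit in both duplicate runs, the limit being the all-compound median minus 4 SD, cut at about 23% in these data, passing the limit was not always enough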;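 further: 0% = wells killed by 20 µM Hyamine and 100% = untreated DMSO cell wells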); settings: HCT116 beta-catenin knockout viability, CellTiter-Glo, 60 h; at 10 µM; stronger effect = lower value
[9] = viability of PTEN-null HCT116 cells – cell-based, HCT116 clonal line, CellTiter-Glo, pilot screen (AID 824;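 active means viability at or below 27.92% in each of two runs, the all-compound median minus 4 SD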;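 further: 0% = 20 µM Hyamine control and 100% = vehicle cell control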); settings: HCT116 PTEN-deleted viability, 60 h, at 10 µM, stronger effect = lower value
[10] = RAM pathway blockade in budding yeast – dse1pr::URA3 reporter, 5-FOA selection, pilot screen (AID 869;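 active means inhibition over a set limit, the all-compound mean plus 3 SD, in both replicate runs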;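 further: 0% = DMSO wells with no growth and 100% = 10 µM 1-NA-PP1 with full growth; RAM network block rescues cells from 5-FOA so hits raise OD615 growth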); settings: S. cerevisiae dse1pr::URA3 5-FOA growth, OD615, 2 d; at 10 µM; stronger effect = higher value; strain carries analog-sensitive mutant Cbk1 kinase
[11] = RAM signaling pathway blockade in yeast – S. cerevisiae, Pdr1DBD-CYC8 efflux-inhibited sensitized strain, primary screen (AID 1298;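 active means RAM network inhibition above 8.4% in each of two replicates, 3 SD over the compound average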;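 further: 0% = DMSO untreated cells without growth and 100% = 10 µM 1-NA-PP1 full growth; higher means more yeast growth rescued from 5-FOA killing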); settings: S. cerevisiae cbk1-as DSE1-URA3 strain, 5-FOA growth OD615, 2 d; at 50 µM; stronger effect = higher value
[12] = HUVEC growth inhibition – cell-based, human, primary screen (AID 575;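 active means viability at or below 30% in both replicate assays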;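 further: 100% = median of untreated cell wells with 0.1% DMSO on each plate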); settings: HUVEC proliferation, CellTiter-Glo luminescence, 72 h; at 10 µM; stronger effect = lower value
[13] = H69AR cell proliferation blockers – human, duplicate replicates, primary screen (AID 580;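 active means viability at or under a set limit in both replicates, limit being median viability minus 3 SD, cut at about 48% in these data, passing the limit was not always enough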;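 further: 100% = mean luminescence of untreated wells and 0% = no signal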); settings: H69AR lung tumor cells viability, ATP luminescence, 72 h; at 10 µM; stronger effect = lower value
[14] = H69AR cells + 2 uM doxorubicin, measured here: viability with 2 uM doxorubicin, stronger effect = lower value
[15] = H69AR cells, compound alone cytotoxicity

Row | Structure (SMILES) | viability [1] | differential viability (reversal) ([2]; H69AR cells + 2 uM doxorubicin) | viability [2, 14] [%] | viability [2, 15] [%] | inhibition [3] | inhibition [4] | growth inhibition [5] | growth inhibition [6] | viability increase [7] | viability [8] | viability [9] | inhibition [10] | RAM network inhibition [11] | viability [12] | viability [13]
1 | COC(=O)c1cc(=O)n(Cc2ccc3c(c2)OCO3)c(=Nc2ccccc2)s1 | 90% (inactive) | -4.97% (inactive) | 43.1 | 38.1 | -5.2% (inactive) | 4.43% (inactive) | 4.22% (inactive) | -1% (inactive) | -5.95% (inactive) | 71.1% (inactive) | 73.3% (inactive) | 3.41% (inactive) | 5.96% (inactive) | – | –
2 | CCCn1c(=O)c(C(=O)NCc2ccccn2)c(O)c2ccccc21 | 78% (inactive) | -12% (inactive) | 69.6 | 57.5 | 2.27% (inactive) | 13.6% (inactive) | 4.69% (inactive) | 12.5% (inactive) | 1.19% (inactive) | 87.4% (inactive) | 104% (inactive) | -1.17% (inactive) | -1.94% (inactive) | 101% (inactive) | –
3 | Brc1ccc2ncnc(Nc3ccc(N4CCOCC4)cc3)c2c1 | 86% (inactive) | -14.1% (inactive) | 91.9 | 77.8 | -2.27% (inactive) | -4.36% (inactive) | -5.24% (inactive) | 11% (inactive) | -6.53% (inactive) | 81.9% (inactive) | 72.9% (inactive) | 1.01% (inactive) | 3.74% (inactive) | – | 77.8% (inactive)
4 | Cc1ccc2c(c1)C1CCCC3C1N2CC(=O)N3Cc1ccccc1 (centres undefined) | 117% (inactive) | -5.75% (inactive) | 81.3 | 75.5 | 0.27% (inactive) | 0.97% (inactive) | -8.15% (inactive) | -24.9% (inactive) | -0.44% (inactive) | – | 53.3% (inactive) | 2.56% (inactive) | 7.32% (inactive) | – | 75.5% (inactive)
5 | CCc1c(C)n([O-])c2c([n+]1=O)CCC2 | 104% (inactive) | 5.73% (inactive) | 97 | 103 | -5.54% (inactive) | -2.62% (inactive) | -8.65% (inactive) | -5.88% (inactive) | -0.78% (inactive) | 99.4% (inactive) | 102% (inactive) | 0.88% (inactive) | 3.44% (inactive) | 89.2% (inactive) | 103% (inactive)
6 | Cc1ccc(-c2oc3ccccc3c(=O)c2O)cc1 | 78.5% (inactive) | -6.71% (inactive) | 74.5 | 67.8 | -3.87% (inactive) | -1.17% (inactive) | -12.1% (inactive) | -12.3% (inactive) | -5.56% (inactive) | 10.2% (active) | 11.8% (active) | 2.66% (inactive) | 0.63% (inactive) | – | 67.8% (inactive)
7 | O=C(C1CC1)N1CCc2cc(Br)cc(S(=O)(=O)N3CCOCC3)c21 | 98% (inactive) | 10.4% (inactive) | 80.1 | 90.6 | -7.95% (inactive) | 1.11% (inactive) | -11.8% (inactive) | -12.8% (inactive) | -5.31% (inactive) | 91.9% (inactive) | 83.2% (inactive) | 1.35% (inactive) | 2.33% (inactive) | 88.5% (inactive) | 90.6% (inactive)
8 | CCc1ccc(C(=O)NC2CCCCC2)s1 | 68% (inactive) | 17.8% (inactive) | 90.7 | 109 | -3.01% (inactive) | 0.81% (inactive) | -14.4% (inactive) | 3.24% (inactive) | -0.13% (inactive) | 91.8% (inactive) | – | -0.215% (inactive) | 4.77% (inactive) | 94.7% (inactive) | 109% (inactive)
9 | NC(=O)c1sc2nc(N3CCCCC3)c3c(c2c1N)CCCC3 | 75% (inactive) | -0.75% (inactive) | 86.4 | 85.7 | -6.89% (inactive) | 2.17% (inactive) | 8.56% (inactive) | – | -3.63% (inactive) | 104% (inactive) | 94.6% (inactive) | 0.715% (inactive) | 5.61% (inactive) | 82.8% (inactive) | 85.7% (inactive)
10 | COc1ccc(C)cc1NC(=O)CNC(=O)Cn1ccc2ccccc2c1=O | – | 6.84% (inactive) | 85.9 | 92.8 | -1.18% (inactive) | 1.59% (inactive) | -17.2% (inactive) | -3.23% (inactive) | -2.41% (inactive) | 89% (inactive) | 90.3% (inactive) | 1.96% (inactive) | 5.68% (inactive) | 112% (inactive) | 92.8% (inactive)
11 | O=C(CCCCCn1c(=O)[nH]c2ccsc2c1=O)N1CCCCC1 | – | 5.84% (inactive) | 89.2 | 95 | -2.5% (inactive) | 7.62% (inactive) | 1.02% (inactive) | -1.91% (inactive) | -1.28% (inactive) | 96.9% (inactive) | 99% (inactive) | 0.36% (inactive) | -0.43% (inactive) | 102% (inactive) | 95% (inactive)
